Source: PubChem BioAssay
hgDAF12 agonist: agonists of H. glycines DAF-12 nuclear receptor | HEK293 GAL4-hgDAF12 UAS-luciferase reporter, agonist luminescence; normalized to butyrate control | 370,000 tested, 1.8% active | activation, % at 6.8 µM;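 active means activation above a cutoff set at the mean of all screened compounds plus 3 SD, cut at about 10% in these data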
ssDAF12 agonist: S. stercoralis DAF-12 activation, primary screen. HEK293 ssDAF-12/GRIP1 lit1-tk-luc reporter, luminescence; % of 3 µM dafachronic acid response. activation, % at 6.8 µM. 370,000 tested, 1% active. AID 652126;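 active means activation above the mean over all tested compounds plus 3 SD, cut at about 0.9% in these data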
hcDAF-12 act: H. contortus DAF-12 activation, primary screen. 370,000 tested, 1.4% active. HEK293 hcDAF-12 lit1-tk-luc reporter, luminescence; 0% DMSO, 100% Δ7-dafachronic acid. AID 652067. activation, % at 6.8 µM;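 active means activation above the mean of all tested compounds plus 3 SD, cut at about 5.5% in these data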
DAX1 inh-1: blocks DAX1 repression of SF-1 activated StAR promoter. inhibition, % at 6.8 µM. 370,000 tested, 1.1% active. HEK293T StAR-luciferase reporter, SF-1/DAX-1 repression relief. AID 652010;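 active means inhibition above the mean over all tested compounds plus 3 SD, cut at about 3.6% in these data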;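 further: higher inhibition means more luminescence from relief of DAX-1 repression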
DAX1 inh-2: NR0B1 (DAX1) inhibition; inhibition, % at 6.75 µM; HEK293 Gal4-DAX1 luciferase reporter, luminescence; P51843; AID 504766; 340,000 tested, 0.99% active;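 active means inhibition above the mean over all tested compounds plus 3 SD, cut at about 4.2% in these data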;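 further: inhibition shows as a rise in luminescence from relieved DAX1 repression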
hgDAF12 ag: confirmation of H. glycines DAF-12 agonists; HEK293 GAL4-hgDAF12 luciferase reporter, agonist mode; percent of butyrate response; activation, % at 6.8 µM; shares compounds with hgDAF12 agonist; 3,300 tested, 80% active; AID 743050;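 active means mean activation over triplicate wells above the hit cutoff derived from the earlier primary screen, cut at about 11% in these data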
LXR ag 2: LXR-beta agonism as DAF-12 counter-screen | AID 743051 | shares compounds with hgDAF12 agonist | activation, % at 6.8 µM | 3,300 tested, under 10 active | HEK293 Gal4-LXR luciferase reporter, 24 h;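 active means mean activation of the triplicate above a set limit carried over from the primary screen, none filed active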
Target sequence (P55055 whole entry, looked up, the tested form may be a part): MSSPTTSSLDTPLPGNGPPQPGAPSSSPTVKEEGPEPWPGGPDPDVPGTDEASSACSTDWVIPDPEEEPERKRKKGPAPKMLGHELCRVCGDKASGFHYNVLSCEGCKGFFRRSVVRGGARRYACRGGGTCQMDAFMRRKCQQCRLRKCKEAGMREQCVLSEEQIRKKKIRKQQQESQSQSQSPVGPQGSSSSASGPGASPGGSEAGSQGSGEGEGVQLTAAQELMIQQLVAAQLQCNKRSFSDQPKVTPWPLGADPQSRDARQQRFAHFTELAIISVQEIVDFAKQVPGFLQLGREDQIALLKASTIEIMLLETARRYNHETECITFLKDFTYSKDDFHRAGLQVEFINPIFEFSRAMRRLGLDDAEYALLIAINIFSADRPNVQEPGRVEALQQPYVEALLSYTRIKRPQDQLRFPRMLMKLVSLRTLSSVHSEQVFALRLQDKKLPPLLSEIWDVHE
A number is an active result. Hits are enriched below; roughly 4.1% of the tested compounds scored in any of these assays.

Screening O=C(Nc1sc2c(c1C(=O)O)CCCCC2)c1ccco1 returned hgDAF12 agonist inactive, ssDAF12 agonist inactive, hcDAF-12 act inactive, DAX1 inh-1 inactive and DAX1 inh-2 inactive.
For CCS(=O)(=O)n1nc(-c2ccccc2)cc1N the results were hgDAF12 agonist inactive, ssDAF12 agonist inactive, hcDAF-12 act inactive, DAX1 inh-1 inactive and DAX1 inh-2 inactive.
O=C(/C=C/c1c[nH]c2ccccc12)c1ccccc1 was read as hgDAF12 agonist 16.3, ssDAF12 agonist inactive, hcDAF-12 act inactive, DAX1 inh-1 inactive, DAX1 inh-2 inactive, hgDAF12 ag 19.6 and LXR ag 2 inactive.
`O=C(NC1CCCC1)C1CCCN1C(=O)Nc1ccccc1Cl` (centres undefined) gave hgDAF12 agonist inactive, ssDAF12 agonist inactive, hcDAF-12 act inactive, DAX1 inh-1 inactive and DAX1 inh-2 inactive.
`C/C(=N\NC(=O)c1ccoc1C)c1ccccc1` gave hgDAF12 agonist 13.8, ssDAF12 agonist inactive, hcDAF-12 act 5.6, DAX1 inh-1 3.9, hgDAF12 ag 11.2 and LXR ag 2 inactive.
O=C(Nc1ccc2c(c1)OCCO2)c1ccc(Cl)c(Cl)c1 was read as hgDAF12 agonist 14.8, ssDAF12 agonist inactive, hcDAF-12 act inactive, DAX1 inh-1 inactive, DAX1 inh-2 7.0, hgDAF12 ag 17.0 and LXR ag 2 inactive.
For COc1cc(OC)cc(C(=O)O/N=C(\N)c2ccccn2)c1 the results were hgDAF12 agonist 13.3, ssDAF12 agonist inactive, hcDAF-12 act inactive, DAX1 inh-1 inactive, hgDAF12 ag 13.0 and LXR ag 2 inactive.
Screening CC(=O)Nc1ccc2c(c1)C(=O)c1ccccc1C2=O returned hgDAF12 agonist 14.3, ssDAF12 agonist inactive, hcDAF-12 act 6.5, DAX1 inh-1 inactive, DAX1 inh-2 inactive, hgDAF12 ag 17.7 and LXR ag 2 inactive.
Screening CC(=O)c1cccc(NC(=S)NC(=O)c2ccc(C)cc2)c1 returned hgDAF12 agonist 15, ssDAF12 agonist inactive, hcDAF-12 act inactive, DAX1 inh-1 4.0, DAX1 inh-2 inactive, hgDAF12 ag 15 and LXR ag 2 inactive.
CC(C)(C)OC(=O)N1CCC(N[C@@H](Cc2c[nH]c3ccccc23)C(=O)NCCc2c[nH]c3ccccc23)(C(=O)NC2CCCCC2)CC1 was read as hgDAF12 agonist inactive, ssDAF12 agonist inactive and hcDAF-12 act inactive.
`COc1cccc(C(=O)Nc2ccccc2)c1` gave hgDAF12 agonist inactive, ssDAF12 agonist inactive, hcDAF-12 act inactive, DAX1 inh-1 inactive and DAX1 inh-2 inactive.
For O=C(N=C1N=C2C=CC(Br)=CN2Cc2ccccc21)c1ccc([N+](=O)[O-])cc1[N+](=O)[O-] the results were hgDAF12 agonist 14.4, ssDAF12 agonist 1.1, hcDAF-12 act inactive, DAX1 inh-1 inactive, DAX1 inh-2 inactive, hgDAF12 ag 14.4 and LXR ag 2 inactive.
`COc1ccc(Nc2nc(-c3cccnc3)cs2)c(OC)c1` gave hgDAF12 agonist inactive, ssDAF12 agonist inactive, hcDAF-12 act inactive, DAX1 inh-1 inactive and DAX1 inh-2 inactive.
COC(=O)c1cc(-c2cccc(OCc3ccccc3)c2)c(=O)n2c1CCC2 was read as hgDAF12 agonist inactive, ssDAF12 agonist inactive, hcDAF-12 act inactive and DAX1 inh-1 inactive.
Screening Clc1ccc(Cl)c2sc(N3CCOCC3)nc12 returned hgDAF12 agonist inactive, ssDAF12 agonist inactive, hcDAF-12 act inactive, DAX1 inh-1 inactive and DAX1 inh-2 inactive.
`O=C(NCCN1CCC(Cc2ccccc2)CC1)C1CCCN(S(=O)(=O)c2cccs2)C1` (centres undefined) gave hgDAF12 agonist inactive, ssDAF12 agonist inactive, hcDAF-12 act inactive and DAX1 inh-1 inactive.
Screening CC(OC(=O)CCC(=O)c1cccs1)C(=O)Nc1ccccc1[N+](=O)[O-] (centres undefined) returned hgDAF12 agonist inactive, ssDAF12 agonist inactive, hcDAF-12 act inactive, DAX1 inh-1 inactive and DAX1 inh-2 inactive.
For CC(=O)c1ccc(NC(=S)NCCc2cccc(Cl)c2)cc1 the results were hgDAF12 agonist 17, ssDAF12 agonist inactive, hcDAF-12 act inactive, DAX1 inh-1 inactive, DAX1 inh-2 inactive, hgDAF12 ag 12 and LXR ag 2 inactive.
Screening Cc1oc(-c2ccc(-c3ccccc3)cc2)nc1CN(C)C1CCOC1 (centres undefined) returned hgDAF12 agonist 15.8, ssDAF12 agonist inactive, hcDAF-12 act inactive, DAX1 inh-1 inactive, DAX1 inh-2 inactive, hgDAF12 ag 14.3 and LXR ag 2 inactive.
`O=C(NCCc1cccc(F)c1)c1cc2ccccn2n1` gave hgDAF12 agonist 14, ssDAF12 agonist inactive, hcDAF-12 act inactive, DAX1 inh-1 inactive, hgDAF12 ag 12 and LXR ag 2 inactive.
For Cc1cc(NC(=O)CN2CCCCC2)no1 the results were hgDAF12 agonist 13.8, ssDAF12 agonist inactive, hcDAF-12 act inactive, DAX1 inh-1 inactive, DAX1 inh-2 inactive, hgDAF12 ag inactive and LXR ag 2 inactive.
For Nc1[nH]c(C(=O)c2ccccc2)c(-c2cccc3ccccc23)c1C(=O)NC1CCCCC1 the results were hgDAF12 agonist inactive, ssDAF12 agonist inactive, hcDAF-12 act inactive and DAX1 inh-1 inactive.
CCCOc1cccc(C(=O)Nc2ccc3c(c2)OCCO3)c1 was read as hgDAF12 agonist 18.6, ssDAF12 agonist inactive, hcDAF-12 act 6.3, DAX1 inh-1 inactive, DAX1 inh-2 inactive, hgDAF12 ag 20.4 and LXR ag 2 inactive.
`COc1ccc(/C(N)=N/OC(=O)c2ccco2)cc1OC` gave hgDAF12 agonist 17.8, ssDAF12 agonist inactive, hcDAF-12 act inactive, DAX1 inh-1 inactive, DAX1 inh-2 inactive, hgDAF12 ag 12.6 and LXR ag 2 inactive.
Screening Cc1ccc(-c2cc(C(=O)NN=Cc3cc(Br)ccc3O)[nH]n2)cc1C returned hgDAF12 agonist inactive, ssDAF12 agonist inactive, hcDAF-12 act inactive and DAX1 inh-1 inactive.
For O=C(COc1ccc(Br)cc1Br)NC(=S)N1CCCc2ccccc21 the results were DAX1 inh-2 inactive.
`Cc1ccccc1C(=O)N(C)[C@H]1C[C@H]2c3[nH]c4c(-c5ccccc5)cccc4c3CCN2C[C@H]1[C@H](C)O` gave hgDAF12 agonist inactive, ssDAF12 agonist inactive, hcDAF-12 act inactive and DAX1 inh-1 inactive.
CCCC(=O)N=C1SC2CS(=O)(=O)CC2N1c1ccc(-c2nc3ccc(C)cc3s2)cc1 (centres undefined) was read as hgDAF12 agonist 18, ssDAF12 agonist inactive, hcDAF-12 act 6.0, DAX1 inh-1 inactive, DAX1 inh-2 inactive, hgDAF12 ag inactive and LXR ag 2 inactive.
For CCC(=O)Nc1cccc(-c2ccc(N3CCC(C)CC3)nn2)c1 the results were hgDAF12 agonist 17.6, ssDAF12 agonist 1.0, hcDAF-12 act 5.8, DAX1 inh-1 inactive, DAX1 inh-2 inactive, hgDAF12 ag 12.5 and LXR ag 2 inactive.
For COC(=O)[C@]12C[C@H](CC(=O)N3CCN(C(=O)c4ccco4)CC3)C(=O)N(CCC3=CCCCC3)C1=C[C@H](C1CCCC1)O[C@@H]2C the results were hgDAF12 agonist inactive, ssDAF12 agonist inactive, hcDAF-12 act inactive and DAX1 inh-1 inactive.
